CHO-K1 Ca ag: counter-screen for M1 agonists: effect in parental CHO-K1 cells. Fluo-8 calcium fluorescence; scaled to maximal ATP response, vehicle zero. 360,000 compounds, 0.48% hits. activation, % at 3 µM. AID 602248, 2012; in the data active means activation above about 15%;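 further: untransfected CHO-K1 host cells lacking M1 receptor as counterscreen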
CHRM1 antagonist: human M1 muscarinic receptor antagonists, primary screen, CHO-K1 cells, Fluo-8 calcium fluorescence, 1536-well; Muscarinic acetylcholine receptor M1 (Homo sapiens), P11229; CHO-K1 hM1, ACh EC80 antagonist; inhibition, % at 3 µM; 360,000 compounds, 1.3% hits; AID 588852, 2011;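 active means percent inhibition above its own plate's cutoff, namely the mean of that plate's compound wells plus 3 SD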;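 further: peak over basal fluorescence ratio during 140 s after agonist addition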
Target sequence (P11229 whole entry, looked up): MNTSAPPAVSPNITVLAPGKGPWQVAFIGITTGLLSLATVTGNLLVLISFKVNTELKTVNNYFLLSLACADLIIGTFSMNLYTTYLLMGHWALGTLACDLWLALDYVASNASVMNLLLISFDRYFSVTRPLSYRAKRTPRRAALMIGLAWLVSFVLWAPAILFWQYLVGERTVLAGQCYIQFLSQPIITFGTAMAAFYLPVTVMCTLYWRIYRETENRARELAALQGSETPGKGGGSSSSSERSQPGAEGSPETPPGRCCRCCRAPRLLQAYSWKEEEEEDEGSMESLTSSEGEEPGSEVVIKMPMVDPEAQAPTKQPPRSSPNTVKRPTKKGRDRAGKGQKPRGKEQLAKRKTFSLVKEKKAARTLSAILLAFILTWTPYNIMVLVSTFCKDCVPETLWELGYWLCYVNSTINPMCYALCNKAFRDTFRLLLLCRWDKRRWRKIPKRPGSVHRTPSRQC
M1 PAM parental: nonselective calcium activators in parental CHO-K1 cells, primary screen, counter-screen for M1 PAM project, cell-based, Fluo-8 calcium fluorescence, full deck, 1536-well | ATP EC20; 0% at ATP EC20, 100% at ATP max | activation, % at 3 µM | 360,000 compounds, 0.02% hits | AID 602247, 2012;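 active means activation above the run cutoff, the mean activation of all test compounds plus 3 SD, cut at about 40% in these data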;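 further: peak over basal fluorescence ratio in a 140 s read after ATP addition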
M1 ag: human M1 muscarinic receptor agonists, primary screen, Fluo-8 calcium fluorescence, CHO-K1 cells, HTS; 360,000 compounds, 0.33% hits; activation, % at 3 µM; CHO-K1 hM1, agonist mode; 0% DMSO, 100% acetylcholine EC100; Muscarinic acetylcholine receptor M1 (Homo sapiens), P11229;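 active means activation above the run's mean compound activation plus 3 SD, cut at about 16% in these data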;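 further: peak over basal fluorescence ratio within a 140 s kinetic read after compound addition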
CHO-K1 Ca antag: M1 antagonist counterscreen hit in parental CHO-K1 cells | inhibition, % at 3 µM | 360,000 compounds, 0.6% hits | ATP-induced calcium, Fluo-8 fluorescence;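 active means inhibition above a per-plate cutoff, the plate's mean sample inhibition plus 3 SD, cut at about 24% in these data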
CHRM1 PAM: human M1 muscarinic receptor positive allosteric modulators, primary screen, CHO-K1 cells, Fluo-8 calcium fluorescence, 1536-well; Muscarinic acetylcholine receptor M1 (Homo sapiens), P11229; CHO-K1 hM1, ACh EC20; 0% = ACh EC20, 100% = maximal ACh; activation, % at 3 µM; 360,000 compounds, 0.088% hits; in the data active means activation above about 19%, passing the limit was not always enough
Each line names hits and unclear results; the compound was inactive in the other large screens. Shown are actives, neighbours in structure and some others; about 2.4% of the full set was active somewhere.

CC1(c2ccc(OC(F)F)cc2)NC(=O)N(CC(=O)Nc2ccc(F)cc2)C1=O (centres undefined)	CHO-K1 Ca ag 25, M1 ag 29
O=C(Nc1cccc(F)c1)c1ccc(-c2cccnc2)c2ccoc12	none
Cc1ccc(OCCCCn2ccnc2)c([N+](=O)[O-])c1	none
CCOc1cc(/C=C(/C#N)c2ccc(F)cc2)ccc1OCc1ccc(C(=O)O)o1	CHRM1 PAM 23
c1ccc(-c2cc(CSc3nc4ccccc4[nH]3)on2)cc1	CHRM1 antagonist 21
CC1CCC(C(C)C)C(OCC[N+](C)(C)C)C1 (centres undefined)	CHRM1 antagonist 100
COc1ccc(NC(=O)C2CCN(C(=O)c3ccccc3)CC2)c(OC)c1	CHRM1 antagonist 61
COc1ccc(NC(=O)c2cccc(N3C(=O)NC4CC3(C)Oc3ccccc34)c2)cc1 (centres undefined)	none
O=C(CCn1c(=O)sc2ccccc21)NCc1ccc2c(c1)OCO2	none
CN1CCN(NC(=O)Nc2cccc(F)c2)CC1	CHRM1 antagonist 31
CCOC(=O)C1=C(C)C/C(=N\NC(=O)c2ccccc2O)CC1	none
O=C(Cn1cc(Cl)ccc1=O)c1ccc(Cl)cc1	CHO-K1 Ca antag 24
O=C(O)c1ccc(N=Cc2c(O)ccc3oc4c(c23)CCCC4)cc1	none
Cc1ccc(NC(=O)COc2cccc(C)c2C)cc1S(=O)(=O)N1CCCCCC1	none
CCc1noc(C)c1C(=O)Nc1sc(C(=O)N(C)C)c(C)c1C#N	none
COc1ccc(S(=O)(=O)N2CCC(N3CCN(Cc4ccccc4)CC3)CC2)cc1	CHRM1 antagonist 84
CC(=O)Nc1ccc(NC(=O)C(C)Oc2ccccc2F)cc1 (centres undefined)	CHO-K1 Ca antag 24
CC(C)(C)OC(=O)NCCCCCNC(=O)c1nc[nH]c1C(=O)NCC(=O)OCc1ccccc1	CHRM1 antagonist 39
Cc1nc(S/C(=C/c2ccc(-c3cc(Cl)ccc3C)o2)C(=O)O)n[nH]1	none
COC1OC(COCc2ccccc2)C(N)C(OCc2ccccc2)C1OCc1ccccc1 (centres undefined)	CHRM1 antagonist 42
Cc1c(C(=O)OCC[N+]2(C)CCCCC2)oc2ccccc12	CHRM1 antagonist 54
C[C@@H]1CN([C@@H](C)CO)C(=O)CCCn2nncc2CO[C@H]1CN(C)C(=O)c1ccc2ccn(C)c2c1	none
Nc1ncnc2c1ncn2[C@@H]1O[C@H](CO)C[C@H]1O	CHO-K1 Ca antag 24
CSc1nc2c(c(=O)[nH]1)C(c1ccc(F)cc1)CC(=O)N2 (centres undefined)	none
FC(F)(F)c1cccnc1Oc1ccc(C2=NCCS2)cc1	M1 ag 24
Cn1c(CCN2CCN(c3ccccn3)CC2)nc2cc(NC(=O)COc3ccccc3)ccc21	CHRM1 antagonist 58
O=Nc1c(O)n(Cc2c(Cl)cccc2Cl)c2ccccc12	M1 ag 36
CC(=O)Nc1sc2c(c1C(c1ccccn1)N1CCN(C)CC1)CCCC2 (centres undefined)	CHRM1 antagonist 47.9
CC(=O)c1c(C)oc2ccc(NS(=O)(=O)c3ccc(F)cc3C)cc12	CHRM1 antagonist 28
CN(C)C(=O)CSc1nnc(-c2cc(-c3cccs3)nc3ccccc23)o1	CHO-K1 Ca antag 27
OC(CN1CCCC(C(F)(F)F)C1)c1ccccc1 (centres undefined)	CHRM1 PAM 34
COc1ccc(C2(C)NC(=O)N(CC(=O)N3CCc4ccccc43)C2=O)cc1OC (centres undefined)	none
CCOC(=O)c1c(NC(=O)CSc2n[nH]c(CNc3ccccc3)n2)sc(C)c1C	none
CC(=O)Nc1ccc(/C(C)=N/Nc2nc(Nc3cccc4ccccc34)nc(N3CCOCC3)n2)cc1	M1 ag 18
COc1ccc(C2(C(=O)Nc3ccc(S(=O)(=O)Nc4nc(C)cc(C)n4)cc3)CCCC2)cc1OC	none
CC(C1CC1)N(Cc1ccccc1)C(=S)Nc1ccccc1Cl (centres undefined)	CHO-K1 Ca ag 18
CCN=C(NCC)SC1CC(=O)N(c2cccc(OCC)c2)C1=O (centres undefined)	CHRM1 antagonist 44, CHO-K1 Ca antag 30
CCN1CCN(c2ccc(S(=O)(=O)N3CCOCC3)cc2NC(=O)c2ccccc2SC)CC1	M1 ag 24
CC1CCCCN1CCCNC(=O)c1ccc(NC(=O)C2=CSCCO2)cc1 (centres undefined)	none
Cc1ccc(NC(=O)COC(=O)c2ccccc2F)cc1S(=O)(=O)N1CCCCC1	none
CC1=CCC(C(=O)N/N=C/c2cccs2)C(c2ccc(F)cc2)C1 (centres undefined)	M1 PAM parental 48
COCCCNCCCCOc1ccc(OCc2ccccc2)cc1	none
O=C(CN1CCN(C2CCCCC2)CC1)NCCC1=CCCCC1	M1 ag 44.6
CCc1cc(C(=O)N(C)CC(=O)Nc2c(Cl)cccc2Cl)sc1C	none
CCC(=O)c1ccc(OCC(=O)Nc2nc(-c3cccnc3)cs2)cc1	CHRM1 antagonist 27
CC(C)OCCCn1c(SCC(=O)Nc2ccccc2C(F)(F)F)nc2nccnc2c1=O	none
c1ccc(-n2cc(CN3CCCC3)c(-c3ccc4c(c3)OCO4)n2)cc1	CHO-K1 Ca ag 20
CCCC[n+]1ccn(C2=C([O-])c3ccccc3C(=O)/C2=N\S(=O)(=O)c2ccccc2)c1	none
CSc1ccccc1OCc1cc(C(=O)N2CCCC(C)C2)no1 (centres undefined)	none
COC(C[C@@H]1O[C@H]1C(=O)COCc1ccccc1)OC	CHRM1 PAM 30
COCCNC(=O)C(=O)N/N=C(\C)CC(=O)Nc1cccnc1	none
Cc1ccc(F)c(CNC(=O)C2CCC(=O)N(Cc3ccccn3)C2)c1F (centres undefined)	CHO-K1 Ca antag 27
Cn1c(=O)c2cc(NC(=O)CCc3ccccc3)ccc2n1Cc1cccc(C(F)(F)F)c1	none
O=C(c1ccoc1)N1CCN(c2cc(-c3cccc(F)c3)nc3cc(-c4cccc(Cl)c4)nn23)CC1	none

Screens from PubChem.
